BCR signal inh: chronic active BCR signaling inhibition | hit rate 0.05% among 340,000 | Potency, µM (titrated, usually from 46.1 µM), inactives show at the top dose activity change, negative = inhibition, actives largely listed as inhibitors | AID 493014 | ABC-DLBCL IkBa-CBG/CBR reporter, luminescence ratio, 4 h; active = well fitted inhibition curve with a large enough effect in the signal ratio, with a control signal flat, not every such curve was filed as active; inconclusive = small, poorly fitted or top-dose-only effect, or effect the other way, or a change in a side signal; the % refers to the signal ratio;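 also: potency is read from the fitted curve at half-maximal effect; plate controls were basal doxycycline-induced cells for no effect and cells given 10 µM MG132 for full effect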
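Concentration-response series (up to 46 uM) were applied to TMD8 dual-reporter cells for 4 h at 37C with doxycycline. Green/red ratio, after filter-overlap correction, defined %Activity; red signal alone was normalised to basal cells and zero luminescence.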
TDP1 cell CPT: growth inhibition of DT40 Tdp1-/-;hTDP1 cells with camptothecin (screen for TDP1 inhibitors). chicken DT40 Tdp1-/-;hTDP1 cells + 20 nM CPT, ATP luminescence, 48 h. Potency, µM (highest dose often 46.2 µM), inactives show at the top dose activity change, negative = growth inhibition, usual class: inhibitors. hit rate 12% among 420,000; also: potency is read from the fitted curve at half-maximal effect; % is scaled to controls: 0 for no effect and ±100 for the full control effect; nearly all actives have a fitted effect of over 55% in size
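Chicken DT40 Tdp1-/- cells complemented with human TDP1, 400 cells/well, exposed to compounds plus 20 nM camptothecin for at least 48 h at 37 C; viability read as ATP content by CellTiter-Glo luminescence.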
MCF10A rerep: DNA re-replication induction in MCF 10a cells | MCF 10A DNA re-replication, Hoechst nuclear intensity, 48 h | hit rate 2.9% among 350,000 | AID 624296 | Potency, µM (titrated, usually from 46.1 µM), inactives show at the top dose activity, positive = re-replication, usual class: activators; also: potency is read from the fitted curve at half-maximal effect; % of control where 0% means no effect; nearly all actives have a fitted effect of over 50% in size
SW480 rereplic: DNA re-replication induction in SW480 cells; SW480 DNA re-replication, Hoechst DNA content imaging, 48 h; Potency, µM (top dose mostly 46.1 µM), for the others: at the highest dose re-replication activation, actives largely listed as activators; hit rate 1.8% among 340,000; also: potency is read from the fitted curve at half-maximal effect; % of control where 0% means no effect; nearly all actives have a fitted effect of over 55% in size
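Image-based DNA-content assay: after two days of treatment, nuclei were labelled with the DNA dye Hoechst and imaged, and hits were compounds raising the count of nuclei showing high fluorescence intensity.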
IL-1B inflam inh: blocks inflammasome-driven IL-1 beta release | THP-1 LPS/ATP IL-1B secretion, AlphaLISA, 16 h; stronger effect = lower value | activity change, % at 57.5 µM | hit rate 4.7% among 360,000 | AID 743279; in the data active = activity change below about -50%; inconclusive = mostly about -30% to -49%; also: % is scaled to controls: 0 for no effect and ±100 for the full control effect
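THP-1 cells pretreated 1 hr with compounds (up to 57.5 uM final), then stimulated with LPS (250 ng/mL final) plus ATP (1.25 mM final); secreted IL-1B measured by AlphaLISA after 16 hr, decreased signal indicating inhibition.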
TDP1 cell noCPT: qHTS for Inhibitors of human tyrosyl-DNA phosphodiesterase 1 (TDP1): qHTS in cells in absence of CPT; DT40 Tdp1-/- hTDP1 cells, no CPT, ATP luminescence, 48 h; Potency, µM (titrated, usually from 46.2 µM), for inactives: at the highest dose activity change, negative = growth inhibition, actives largely listed as inhibitors; hit rate 15% among 420,000; also: potency is read from the fitted curve at half-maximal effect; % is scaled to controls: 0 for no effect and ±100 for the full control effect; nearly all actives have a fitted effect of over 55% in size
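Growth kinetics read by CellTiter-Glo luminescence after ≥48 hr at 37 °C. Cells: DT40 Tdp1-/- stably carrying human TDP1, 400 per well, compound exposure in the absence of CPT (DMSO vehicle).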
Active calls of the source: *; ! = not confirmed by another sample; [ ] = remark or other dose. The list is not random: actives were taken first. Their share in the collection is about 19%. Unless noted, calls follow the shape of the dose curve; as a rule, active = well fitted curve in the direction sought with a large enough effect; inconclusive = small, poorly fitted or top-dose-only effect, or another doubt; inactive = no such curve, though single readings can be large; an effect the other way counts as inactive or inconclusive.

`C=CCC1(Cc2ccsc2)C(=O)NC(=O)NC1=O` gave TDP1 cell CPT -15%, MCF10A rerep 0%, SW480 rereplic 0%, IL-1B inflam inh -5 and TDP1 cell noCPT -10%.
`CC(C)c1c(C(=O)N(C)Cc2cccc3ncccc23)cnn1-c1nccc(-c2ccccc2F)n1` gave TDP1 cell CPT 4.1µM* and TDP1 cell noCPT 8.2µM*.
For C=Cc1ccc(Cn2c(C)c(CNCCc3cc(OC)ccc3OC)c(C(=O)O)c2C)cc1 the results were TDP1 cell CPT inconclusive and TDP1 cell noCPT 13µM*.
For CC(O)C1C=CC=CC(=O)OC2CC3OC4C5OC5(C)C(O)CC4(COC(=O)C(O)C(C)CCO1)C2(C)C31CO1 (configuration not stated) the results were TDP1 cell CPT 0.13µM*, MCF10A rerep inconclusive, SW480 rereplic 1.8µM*, IL-1B inflam inh -100* and TDP1 cell noCPT 0.15µM*.
Screening Cc1ccc2c(C)c3ccc4ccccc4c3c[n+]2c1 returned TDP1 cell CPT 3.7µM*, MCF10A rerep 1%, SW480 rereplic 4%, IL-1B inflam inh -66* and TDP1 cell noCPT 4.6µM*.
`O=C(Cn1cnc2sc3c(c2c1=O)CCCC3)NCCCC(=O)N1CCC2(CC1)OCCO2` gave BCR signal inh inconclusive, TDP1 cell CPT -18%, MCF10A rerep 4%, SW480 rereplic -3%, IL-1B inflam inh -3 and TDP1 cell noCPT -15%.
`CC1CCCC(NC(=O)CNC(=S)N2CC3CC(C2)c2cccc(=O)n2C3)C1C` (configuration not stated) gave BCR signal inh 1%, TDP1 cell CPT -4%, MCF10A rerep 5%, SW480 rereplic -1%, IL-1B inflam inh 5 and TDP1 cell noCPT 20%.
For Cc1ccc(-c2csc(NC(CO)c3nc4ccccc4n3CCOCCO)n2)cc1 (configuration not stated) the results were TDP1 cell CPT inconclusive, MCF10A rerep inconclusive, SW480 rereplic 8%, IL-1B inflam inh 40 and TDP1 cell noCPT 23µM*.
Screening CCOC(=O)c1cc2c(cn1)[nH]c1ccccc12 returned BCR signal inh inconclusive, TDP1 cell CPT inconclusive, MCF10A rerep 9%, SW480 rereplic -12%, IL-1B inflam inh 5 and TDP1 cell noCPT 18µM*!.
Screening CN1CCN(S(=O)(=O)c2ccc(Cl)nc2)CC1 returned BCR signal inh 6%, TDP1 cell CPT 11%, MCF10A rerep -10%, SW480 rereplic -2%, IL-1B inflam inh 28 and TDP1 cell noCPT -1%.
For COc1ccc2c(c1OC)CN1CCc3cc4c(cc3C1C2)OCO4 (configuration not stated) the results were BCR signal inh -4%, TDP1 cell CPT 21µM*, MCF10A rerep 9%, SW480 rereplic 8%, IL-1B inflam inh -9 and TDP1 cell noCPT inconclusive.
Screening C#CCN1CC(=O)N(COC(=O)[C@@H]2[C@@H](C=C(C)C)C2(C)C)C1=O returned MCF10A rerep 0% and SW480 rereplic -5%.
C#CCOc1ccc(OC)cc1C(c1c(C)[nH][nH]c1=O)c1c(C)[nH][nH]c1=O was read as BCR signal inh 2%, TDP1 cell CPT 15%, MCF10A rerep inconclusive, SW480 rereplic -5%, IL-1B inflam inh -10 and TDP1 cell noCPT inconclusive.
`C=CCN1C(=O)/C(=C/c2ccc(Br)s2)C(=O)NC1=S` gave BCR signal inh -2%, TDP1 cell CPT inconclusive, MCF10A rerep inconclusive, SW480 rereplic -4%, IL-1B inflam inh -99* and TDP1 cell noCPT 21µM*.
COCCN1C(=O)NC(=O)/C(=C\c2ccc(Br)cc2)C1=O was read as BCR signal inh -7%, TDP1 cell CPT 21µM*, MCF10A rerep -16%, SW480 rereplic -24%, IL-1B inflam inh -2 and TDP1 cell noCPT inconclusive.
Screening COc1ccc(CCNCc2ccccc2)cc1 returned BCR signal inh inconclusive, TDP1 cell CPT -10%, MCF10A rerep 0%, SW480 rereplic -7%, IL-1B inflam inh -15 and TDP1 cell noCPT inconclusive.
For O=c1oc2ccccc2n1CSC1=NCCS1 the results were BCR signal inh inconclusive, TDP1 cell CPT inconclusive, MCF10A rerep inconclusive, SW480 rereplic inconclusive, IL-1B inflam inh -107* and TDP1 cell noCPT inconclusive.
CC(C)NC(=O)N1CCC2(CC1)CCN(C(=O)Oc1ccccc1)CC2 was read as TDP1 cell CPT -8% and TDP1 cell noCPT inconclusive.
For CCOC(=O)c1c(CSC(=N)N)n(C)c2cc(Br)c(OC(C)=O)cc12 the results were BCR signal inh inconclusive, TDP1 cell CPT 16µM*, MCF10A rerep -4%, SW480 rereplic -57%, IL-1B inflam inh -102* and TDP1 cell noCPT 16µM*.
O[N+]1=CC=CCC1=S.On1ccccc1=S.[Zn] was read as TDP1 cell CPT 0.033µM* and TDP1 cell noCPT 0.15µM*.
Screening COc1ccc(-c2n[nH]c(C(F)(F)F)c2-c2cc3ccccc3o2)c(O)c1 returned BCR signal inh inconclusive, TDP1 cell CPT 13µM*, MCF10A rerep -2%, SW480 rereplic 9%, IL-1B inflam inh -54* and TDP1 cell noCPT 15µM*.
Screening CCOC(=O)[C@]12Cc3ccc(C)cc3[C@H]1N(C1CCCCC1)C(=O)c1cc(OC)ccc12 returned TDP1 cell CPT 2.9µM*, IL-1B inflam inh -116* and TDP1 cell noCPT 2.9µM*.
`COC(=O)C1=C(c2ccc(F)cc2OCc2ccccc2)C[C@@H]2CC[C@H]1N2C(=O)N1CCOCC1` gave BCR signal inh -8%, TDP1 cell CPT 8.2µM*, MCF10A rerep 1%, SW480 rereplic -2%, IL-1B inflam inh 25 and TDP1 cell noCPT 7.3µM*.
COc1cc2c(c(OC)c1OC)-c1ccc(O)c(=O)cc1C(NC(C)=O)CC2 (configuration not stated) was read as BCR signal inh inconclusive, TDP1 cell CPT 0.026µM*, MCF10A rerep inconclusive, SW480 rereplic inconclusive, IL-1B inflam inh 66 and TDP1 cell noCPT 0.065µM*.
